{
  "source": "paper PMC4336329",
  "about": "(PLoS ONE, 2015)",
  "note": "Screen size: about 310,000 compounds; about 14,000 (4.5%) showed an effect of 50% or more. Effects have a minus sign here. Shown is part of a subset that was picked to be rich in strong results.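 Further: peak tail current of the secondary pulse compared with the same well before compound.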",
  "data": [
    {"target": "human ether-à-go-go-related gene (hERG) potassium channel (human, UniProt Q12809)", "sequence (Q12809 whole entry, looked up)": "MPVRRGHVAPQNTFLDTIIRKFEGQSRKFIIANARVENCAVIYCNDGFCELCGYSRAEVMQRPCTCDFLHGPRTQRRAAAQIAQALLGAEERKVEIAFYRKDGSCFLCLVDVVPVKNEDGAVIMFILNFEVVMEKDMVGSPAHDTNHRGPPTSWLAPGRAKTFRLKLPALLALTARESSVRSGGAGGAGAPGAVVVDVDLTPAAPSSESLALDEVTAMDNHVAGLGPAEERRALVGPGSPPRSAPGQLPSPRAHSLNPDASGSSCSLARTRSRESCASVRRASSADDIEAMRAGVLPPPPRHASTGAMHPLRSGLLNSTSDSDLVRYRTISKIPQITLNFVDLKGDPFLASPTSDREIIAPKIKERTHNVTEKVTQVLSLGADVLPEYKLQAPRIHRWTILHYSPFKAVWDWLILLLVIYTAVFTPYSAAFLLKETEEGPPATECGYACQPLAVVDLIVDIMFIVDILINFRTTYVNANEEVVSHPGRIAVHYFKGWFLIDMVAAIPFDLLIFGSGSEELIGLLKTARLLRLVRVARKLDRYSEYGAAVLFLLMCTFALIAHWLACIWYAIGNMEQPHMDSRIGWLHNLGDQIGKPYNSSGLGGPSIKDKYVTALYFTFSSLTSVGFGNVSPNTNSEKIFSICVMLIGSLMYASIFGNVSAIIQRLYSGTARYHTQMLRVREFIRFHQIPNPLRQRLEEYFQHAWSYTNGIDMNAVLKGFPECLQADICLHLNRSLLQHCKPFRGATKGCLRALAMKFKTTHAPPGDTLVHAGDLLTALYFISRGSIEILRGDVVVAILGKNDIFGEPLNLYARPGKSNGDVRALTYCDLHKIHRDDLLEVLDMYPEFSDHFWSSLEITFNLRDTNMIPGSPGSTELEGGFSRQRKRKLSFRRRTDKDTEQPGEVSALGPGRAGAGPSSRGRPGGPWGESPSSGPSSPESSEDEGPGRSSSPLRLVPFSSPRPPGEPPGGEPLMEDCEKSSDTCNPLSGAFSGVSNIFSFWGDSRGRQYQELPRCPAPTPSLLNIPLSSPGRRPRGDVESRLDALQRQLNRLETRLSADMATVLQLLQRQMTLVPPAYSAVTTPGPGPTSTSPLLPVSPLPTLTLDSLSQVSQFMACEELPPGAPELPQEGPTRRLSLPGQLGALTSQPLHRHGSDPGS", "experiment": "primary screen, population patch clamp on CHO cells stably expressing hERG; higher = less effect of the substance", "units": {"hERG current change (%, negative = inhibition) at 10uM": "%"}, "values": [
      {"smiles": "CC(=O)Nc1ccc2c(c1)nc(CN1CCCC1)n2C", "hERG current change (%, negative = inhibition) at 10uM": -7.28},
      {"smiles": "NC(N)=N/N=C/c1ccc(N(c2ccccc2)c2ccccc2)cc1.O=[N+]([O-])O", "hERG current change (%, negative = inhibition) at 10uM": -50.8},
      {"smiles": "CSc1ccccc1C(=O)Nc1nc2ccccc2[nH]1", "hERG current change (%, negative = inhibition) at 10uM": 2.78},
      {"smiles": "CCCN(CC1CC1)C(=O)COC(=O)c1[nH]c(C)c(C(=O)OCC)c1C", "hERG current change (%, negative = inhibition) at 10uM": -5.5},
      {"smiles": "CCC(CC)NC(=O)c1nn(Cc2ccccc2)c(=O)c2ccccc12", "hERG current change (%, negative = inhibition) at 10uM": 10.9},
      {"smiles": "COc1cccc(C(=O)N2CCC3(CC2)OCCO3)c1", "hERG current change (%, negative = inhibition) at 10uM": 20.3},
      {"smiles": "CCOc1ccccc1NC(=O)CCCCCN1C(=O)[C@@H]2Cc3ccccc3CN2C1=O", "hERG current change (%, negative = inhibition) at 10uM": -42.6},
      {"smiles": "COc1ccc(N2CCN(C(=O)CCS(=O)(=O)c3cccc4nsnc34)CC2)cc1", "hERG current change (%, negative = inhibition) at 10uM": -23.9},
      {"smiles": "COc1ccc(-n2cc(CNCC3CC(=O)N(C4CC4)C3)c(-c3ccccc3Cl)n2)cc1", "note": "(centres unmarked)", "hERG current change (%, negative = inhibition) at 10uM": -13.4},
      {"smiles": "CN1CCN(/N=C/c2ccc(-c3ccc([N+](=O)[O-])cc3Cl)o2)CC1", "hERG current change (%, negative = inhibition) at 10uM": -46.2},
      {"smiles": "O=c1ccc(-c2nc3ccccc3n2Cc2ccc(Cl)cc2)c[nH]1", "hERG current change (%, negative = inhibition) at 10uM": -76},
      {"smiles": "O=C(c1ncn(Cc2ccccc2)c1C(=O)N1CCc2ccccc2C1)N1CCc2ccccc2C1", "hERG current change (%, negative = inhibition) at 10uM": -30.4},
      {"smiles": "Cn1c(OCc2ccc3c(c2)OCO3)nc2c1c(=O)n(Cc1cccc(Cl)c1)c(=O)n2C", "hERG current change (%, negative = inhibition) at 10uM": -0.643},
      {"smiles": "O=C(CN1CCN(S(=O)(=O)N2CCCCC2)CC1)Nc1cc(Cl)cc(Cl)c1", "hERG current change (%, negative = inhibition) at 10uM": -32.5},
      {"smiles": "Cn1c(Br)nc2c1c(=O)n(Cc1ccccc1)c(=O)n2C", "hERG current change (%, negative = inhibition) at 10uM": -10.2},
      {"smiles": "CCN(CC1CCCN(CCc2cccc(F)c2)C1)C(=O)c1cc(C)oc1C", "note": "(centres unmarked)", "hERG current change (%, negative = inhibition) at 10uM": -66.8},
      {"smiles": "COc1ccc(S(=O)(=O)N2CCN(C)CC2)cc1C(=O)Nc1ccccc1", "hERG current change (%, negative = inhibition) at 10uM": 1.79},
      {"smiles": "COc1ccc(Cl)cc1N1Cc2ccccc2C1", "hERG current change (%, negative = inhibition) at 10uM": -3.46},
      {"smiles": "CC(C)NC(=O)CN1CCC(c2nc3ccccc3[nH]2)CC1", "hERG current change (%, negative = inhibition) at 10uM": -8.64},
      {"smiles": "CCOC(=O)C1CCCN(CCC(=O)Nc2ccc(Br)c(C)c2)C1.Cl", "note": "(centres unmarked)", "hERG current change (%, negative = inhibition) at 10uM": -36.1},
      {"smiles": "COc1ccc(C(=O)NCc2ncccc2C)cc1OC1CCN(C(C)=O)CC1", "hERG current change (%, negative = inhibition) at 10uM": 9.32},
      {"smiles": "C=CCn1c(SCC(=O)N2CCN(CCO)CC2)nc2sc3c(c2c1=O)CCC3", "hERG current change (%, negative = inhibition) at 10uM": -20.9},
      {"smiles": "Cc1c(C)n(C)c2ccc(C(=O)N3CCN(c4ccccc4)CC3)cc12", "hERG current change (%, negative = inhibition) at 10uM": -5.05},
      {"smiles": "O=C(OCC(=O)N1CCCC1=O)C1CCN(S(=O)(=O)c2c(Cl)cccc2Cl)CC1", "hERG current change (%, negative = inhibition) at 10uM": -36.1},
      {"smiles": "CCCc1[nH]n(-c2ccc([N+](=O)[O-])cc2)c(=O)c1C=NCCN1CCNCC1", "hERG current change (%, negative = inhibition) at 10uM": -47.1},
      {"smiles": "O=C(Nc1ccc(Cl)cc1)N1CCOCC1", "hERG current change (%, negative = inhibition) at 10uM": 13.8},
      {"smiles": "Cc1nc(-c2cccnc2)sc1C(=O)N/N=C/c1ccccc1Cl", "hERG current change (%, negative = inhibition) at 10uM": -75.5},
      {"smiles": "Cl.Fc1ccc(COc2cccc(CNCc3ccncc3)c2)cc1", "hERG current change (%, negative = inhibition) at 10uM": -40.6},
      {"smiles": "Cc1ccc(C(=O)c2cc3c(cc2[N+](=O)[O-])OCCO3)cc1", "hERG current change (%, negative = inhibition) at 10uM": -9.5},
      {"smiles": "O=C(NCCCn1ccnc1)/C(=C\\c1cccnc1)NC(=O)c1ccccc1F", "hERG current change (%, negative = inhibition) at 10uM": -17.7},
      {"smiles": "CC(=O)NC(Cc1ccccc1C)C(=O)NC1CCN(c2ncccc2[N+](=O)[O-])CC1", "note": "(centres unmarked)", "hERG current change (%, negative = inhibition) at 10uM": -1.73},
      {"smiles": "Cc1ccc(NC(=O)c2cc([N+](=O)[O-])ccc2N2CCOCC2)cc1C", "hERG current change (%, negative = inhibition) at 10uM": -42.3},
      {"smiles": "COc1ccc(Br)cc1CN1C(=O)NC2(CCCCCC2)C1=O", "hERG current change (%, negative = inhibition) at 10uM": 10.4},
      {"smiles": "O=S(=O)(c1cccc(C(F)(F)F)c1)N1CCC(CO)(CCCc2ccccc2)CC1", "hERG current change (%, negative = inhibition) at 10uM": -6.59},
      {"smiles": "Cc1ccc(C)c(CSC2=NCCN2C(=O)Cc2ccc([N+](=O)[O-])cc2)c1", "hERG current change (%, negative = inhibition) at 10uM": -4.06},
      {"smiles": "Cn1c(=O)n(C)c2cc(NC(=O)COc3ccc(F)cc3F)ccc21", "hERG current change (%, negative = inhibition) at 10uM": -13.6},
      {"smiles": "N#C/C(=C\\N1CCCCC1)S(=O)(=O)c1ccc(Cl)cc1", "hERG current change (%, negative = inhibition) at 10uM": 15.6},
      {"smiles": "CCN(CC)CCCNC(=O)C1c2ccccc2C(=O)N(CCOC)C1c1ccc(F)cc1", "note": "(centres unmarked)", "hERG current change (%, negative = inhibition) at 10uM": 14.9},
      {"smiles": "CCOC(=O)C1CCN(Cc2cn[nH]c2-c2ccc(C)cc2)CC1", "hERG current change (%, negative = inhibition) at 10uM": -51.8},
      {"smiles": "CC1(C)CC(NS(=O)(=O)c2ccc(Cl)cc2)CC(C)(C)N1", "hERG current change (%, negative = inhibition) at 10uM": 9.34},
      {"smiles": "O=c1[nH]cc(NCCNc2ncc(C(F)(F)F)cc2Cl)c(=O)[nH]1", "hERG current change (%, negative = inhibition) at 10uM": 3.6},
      {"smiles": "CS(=O)(=O)c1ccccc1C(=O)N1CCN(Cc2ccccc2)CC1", "hERG current change (%, negative = inhibition) at 10uM": 23.7},
      {"smiles": "COc1ccccc1N1CCN(CCN(C(=O)C2CCCCC2)c2ccccn2)CC1.O=C(O)/C=C\\C(=O)O", "hERG current change (%, negative = inhibition) at 10uM": -27.4},
      {"smiles": "COc1cc(C(=O)OC2C[C@H]3CC[C@@H](C2)N3C)ccc1O", "note": "(some centres unmarked)", "hERG current change (%, negative = inhibition) at 10uM": -7},
      {"smiles": "C/C(=N\\NC(=O)c1ccc(CSc2nncn2C)cc1)c1ccc(C#N)cc1", "hERG current change (%, negative = inhibition) at 10uM": -26},
      {"smiles": "COC(=O)c1cc(N2CCNCC2)nc2ccccc12.Cl", "hERG current change (%, negative = inhibition) at 10uM": -17},
      {"smiles": "COc1cc2cc(CN(CCc3ccccc3C)C(=S)NCCCN3CCOCC3)c(=O)[nH]c2cc1OC", "hERG current change (%, negative = inhibition) at 10uM": -38.4},
      {"smiles": "Cc1ccc(CCN2CC(C(=O)NCCc3ccccc3)CC2=O)cc1", "note": "(centres unmarked)", "hERG current change (%, negative = inhibition) at 10uM": -3.16},
      {"smiles": "Nc1nc2n(n1)C(c1cccs1)CC(c1ccc(Br)cc1)N2", "note": "(centres unmarked)", "hERG current change (%, negative = inhibition) at 10uM": -57.5},
      {"smiles": "CC1CC(C)CN(CCCNC(=O)c2nn(C)c3c2CS(=O)(=O)c2ccccc2-3)C1", "note": "(centres unmarked)", "hERG current change (%, negative = inhibition) at 10uM": -64.2},
      {"smiles": "COCCN1CC(CNC(=O)c2cc(COc3ccc(C)c(C)c3)on2)CC1=O", "note": "(centres unmarked)", "hERG current change (%, negative = inhibition) at 10uM": -20.8},
      {"smiles": "Cc1ccc2c(c1)C(c1ccc(F)cc1)N(C(=O)c1cc3ccccc3oc1=O)CC(=O)N2", "note": "(centres unmarked)", "hERG current change (%, negative = inhibition) at 10uM": -55},
      {"smiles": "CCN(CC)S(=O)(=O)c1cccc(NC(=O)CCNC(=O)c2ccc([N+](=O)[O-])cc2)c1", "hERG current change (%, negative = inhibition) at 10uM": -62.4},
      {"smiles": "Cc1cc(OCc2cc(C(=O)NC3CCC3)no2)cc(C)c1Cl", "hERG current change (%, negative = inhibition) at 10uM": 3.82},
      {"smiles": "Cc1cc(NC(=O)CN2CCN(S(=O)(=O)c3ccc(Cl)cc3)CC2)no1", "hERG current change (%, negative = inhibition) at 10uM": -15.4},
      {"smiles": "CCN1CCN(Cc2cccc(Oc3ccc(Cl)cc3)c2)CC1", "hERG current change (%, negative = inhibition) at 10uM": -56.9},
      {"smiles": "O=C(COC(=O)c1ccccc1C(=O)c1ccc(Cl)cc1)NCC1CCCO1", "note": "(centres unmarked)", "hERG current change (%, negative = inhibition) at 10uM": 1.96},
      {"smiles": "COc1ccc(Nc2nc(N)nc(CN3CCC(Cc4ccccc4)CC3)n2)cc1", "hERG current change (%, negative = inhibition) at 10uM": -79},
      {"smiles": "Cc1nc([N+](=O)[O-])cn1Cc1cccc([N+](=O)[O-])c1", "hERG current change (%, negative = inhibition) at 10uM": -8.42}
    ]}
  ]
}
